This is a sample that favours compounds with a hit; in the whole collection about 7.3% have one here.
p53 reactivator: qHTS assay for re-activators of p53 using a Luc reporter. Potency, µM (top dose mostly 92.2 µM), without a hit: at the top dose activity change, positive = activation, usual class: activators. H1299 p53-A138V BP100-luciferase reporter, luminescence, 24 h. 320,000 tested, 0.063% active; also: % of control where 0% means no effect; nearly all actives have a fitted effect of over 45% in size
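p53-null H1299 cells stably carrying temperature-sensitive p53-A138V and a BP100-luciferase reporter were pinned with compounds (4-point, 1:5 series) and held 24 hrs at 37 deg C. Luminescence was read 10 min after detection reagent.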
NPC1 promoter act: qHTS Assay for NPC1 Promoter Activators; Huh7 NPC1 promoter luciferase reporter, 24 h; Potency, µM (top dose mostly 9.22 µM), without a hit: at the top dose activation, most hits filed as activators; 320,000 tested, 2.4% active; AID 485313, 2010; also: % of control where 0% means no effect; nearly all actives have a fitted effect of over 60% in size
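Quantitative HTS used a cell-based reporter: Huh7 cells stably bearing the NPC1 promoter upstream of luciferase were treated with compounds for 24 h, and promoter activation was read as luminescence.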
FLuc modulator: qHTS profiling assay for firefly luciferase inhibitor/activator using purifed enzyme and Km concentrations of substrates (counterscreen for miR-21 project) | purified FLuc, Km substrates, luminescence inhibition | Potency, µM (top dose mostly 57.5 µM), without a hit: at the highest dose activity change, negative = inhibition, most hits filed as inhibitors | 360,000 tested, 6.9% active | Luciferin 4-monooxygenase (Photinus pyralis), P08659;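 also: plate controls were vehicle for no effect and reference inhibitor for full effect; nearly all actives have a fitted effect of over 55% in size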
Target sequence (P08659 whole entry, looked up): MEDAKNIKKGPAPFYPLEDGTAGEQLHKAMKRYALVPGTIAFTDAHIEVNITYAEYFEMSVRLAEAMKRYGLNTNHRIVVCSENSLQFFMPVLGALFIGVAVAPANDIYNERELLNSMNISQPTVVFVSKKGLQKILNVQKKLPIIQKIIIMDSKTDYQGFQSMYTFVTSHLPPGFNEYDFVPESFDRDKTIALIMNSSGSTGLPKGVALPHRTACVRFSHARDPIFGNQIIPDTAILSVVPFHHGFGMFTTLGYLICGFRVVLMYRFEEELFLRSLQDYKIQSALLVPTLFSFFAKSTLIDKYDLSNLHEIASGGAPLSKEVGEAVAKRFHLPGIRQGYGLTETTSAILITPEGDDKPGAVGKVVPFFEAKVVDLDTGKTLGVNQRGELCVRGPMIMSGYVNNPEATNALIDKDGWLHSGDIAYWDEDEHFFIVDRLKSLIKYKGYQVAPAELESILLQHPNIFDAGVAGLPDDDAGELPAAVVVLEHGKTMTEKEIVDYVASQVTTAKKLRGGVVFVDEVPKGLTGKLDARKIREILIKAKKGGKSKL
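Biochemical qHTS of compounds, final roughly 60 µM downward over six points, against 10 nM purified firefly luciferase using Km concentrations of substrates (10 uM D-luciferin, 10 uM ATP) in Tris acetate pH 7.5 buffer; luminescence output.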
SMN2 splice enh: qHTS Assay for Enhancers of SMN2 Splice Variant Expression. 210,000 tested, 2.8% active. Potency, µM (titrated, usually from 46.1 µM), for the others: top-dose activity change, positive = activation, most hits filed as activators. AID 1458, 2008. HEK293 SMN2-luciferase splicing reporter, luminescence, 30-36 h; also: % of control where 0% means no effect; nearly all actives have a fitted effect of over 55% in size
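qHTS luciferase splicing reporter: luminescence rises when SMN2 exon 7 is included in transfected HEK293 cells. Compound exposure lasted 30-36 h at 37C, with 4.5 mM final sodium butyrate as control, followed by a ONE-Glo read.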
ELG1 genotoxic: qHTS screen for small molecules that induce genotoxicity in human embryonic kidney (HEK293T) cells expressing luciferase-tagged ELG1 | Potency, µM (top dose mostly 46 µM), inactives show at the highest dose activity change, positive = activation, usual class: activators | 330,000 tested, 1.3% active | HEK293T ELG1-luciferase reporter, luminescence, 16 h | AID 504466, 2011; also: % of control where 0% means no effect; nearly all actives have a fitted effect of over 60% in size
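DMSO vehicle served as control against compound-treated ELG1-luciferase HEK293T cells; exposure lasted 16 hr at 37 °C and 5% CO2, followed by ONE-Glo luminescence detection after 30 min.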
Rab9 promoter act: qHTS Assay for Rab9 Promoter Activators; AID 485297, 2010; Huh7 Rab9 promoter-luciferase reporter, luminescence, 24 h; Potency, µM (series often up to 9.22 µM), for the others: top-dose activation, negative = inhibition, usual class: activators; 320,000 tested, 2.8% active; also: % of control where 0% means no effect; nearly all actives have a fitted effect of over 60% in size
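Rab9 promoter-driven luciferase in stably transfected Huh7 cells; 1500 cells/well rested 2 h, exposed to compound in DMSO for 24 h at 37 °C, 5% CO2. Luminescence read 10 min after adding luciferase reagent at ambient temperature.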
* marks the source's active call; other numbers are inactive results; ? = inconclusive; nt = no result given. Calls follow the shape of the dose curve; as a rule, active = well fitted curve in the direction sought with a large enough effect; inconclusive = small, poorly fitted or top-dose-only effect, or another doubt; inactive = no such curve, though single readings can be large; an effect the other way counts as inactive or inconclusive. Potency is read from the fitted curve at half-maximal effect.

SMILES | p53 reactivator | NPC1 promoter act | FLuc modulator | SMN2 splice enh | ELG1 genotoxic | Rab9 promoter act
O=S(=O)(c1cc(O)ccc1O)c1cccc2c(S(=O)(=O)c3cc(O)ccc3O)cccc12 | -4% | -6% | -1% | nt | 1% | -10%
Cc1ccc(NC(=O)CCNC(=O)Cn2ccc3ccccc3c2=O)cc1F | 0% | 29% | 17µM* | nt | ? | ?
CCc1ccc(N2Cc3ccccc3C2)cc1 | ? | 2.8µM* | 6µM* | nt | ? | 3.5µM*
Cc1nc2ccc(N=NC3=C(O)CCCC3=O)cc2s1 | 21% | 5% | 11µM* | ? | ? | -3%
O=C(c1cccc(-c2nnc(-c3ccccc3)o2)c1)N1CCCCC1 | ? | ? | 17µM* | 14µM* | ? | ?
COCC(=O)N1CCC2(CC1)CCN(C(=O)NC(C)C)CC2 | nt | nt | nt | -4% | nt | nt
COc1cc(/C=N\Nc2nc3ccccc3o2)cc(OC)c1OC | -1% | ? | ? | 4% | 12% | 24%
COc1ccc(C(=O)O/N=C(\N)c2ccc(Cl)cc2)cc1 | ? | 3.2µM* | 2.4µM* | nt | ? | ?
COc1ccc(-c2ccn(-c3cccc(F)n3)n2)cc1 | ? | 3.2µM* | 15µM* | -55% | ? | 2.2µM*
CC(=O)Nc1ccc(NC(=O)C2CCCCC2C(=O)O)cc1 (stereo unspecified) | 3% | -1% | 1% | 5% | 1% | -3%
Cc1ccc(C2CC(=O)Oc3cc(C)c(Br)c(C)c32)cc1 (stereo unspecified) | -13% | nt | nt | nt | 1% | nt
CC(=O)NS(=O)(=O)c1ccc(NC(=O)CC23CC4CC(CC(Br)(C4)C2)C3)cc1 | -2% | 2% | 0% | nt | 2% | 2%
O=C(CCCN1C(=O)/C(=C/c2ccccc2Cl)SC1=S)NNC(=O)c1ccncc1 | -6% | -13% | 15µM* | nt | -9% | -14%
COc1ccccc1NC(=O)c1csc2c1CCC(C)C2 (stereo unspecified) | 0% | ? | ? | nt | 16% | 29%
COc1ccc(-c2cc3ccccc3oc2=O)cc1NC(=O)c1cccnc1 | 4% | -6% | 11µM* | -5% | -4% | 7%
CCc1ccc(NC(=O)c2cc(CN3CCOCC3)on2)cc1 | nt | nt | -5% | nt | nt | nt
O=C(COc1ccccc1)N1CCc2ccccc21 | ? | ? | 5.4µM* | 14µM* | ? | 1.3µM*
Cc1c(NC(=O)c2ccc(-c3ccc(F)cc3)o2)cccc1-c1nc2ncccc2o1 | nt | nt | ? | -2% | nt | nt
COc1cccc(C(=O)Nc2ccc(NC(=O)Cc3ccccc3)cc2)c1 | -13% | 2% | 0% | nt | 13% | 5%
CCOC(=O)Cn1nnc(-c2cccc(OC)c2)n1 | -18% | -1% | 11µM* | -6% | 6% | 5%
CCCOC(=O)c1ccc(NC(=O)C2CCCO2)cc1 (stereo unspecified) | ? | ? | ? | ? | ? | 4µM*
N#Cc1ccc(C(=O)Nc2ccn(-c3ccccc3)n2)cc1 | 3% | -1% | ? | -53% | -7% | -11%
CC(C)c1ccc(N=c2c([N+](=O)[O-])nn(-c3ccc4c(c3)OCCO4)n2O)cc1 | 7% | -6% | -8% | -42% | -9% | -8%
COC(=O)NC(c1ccc2c(c1)OCO2)C(C(=O)OC)C(=O)OC (stereo unspecified) | nt | nt | nt | 9% | nt | nt
COc1ccc(OC)c(Nc2ncc3c(n2)CCN(Cc2cc(OC)c(OC)c(OC)c2)C3)c1 | nt | nt | -5% | nt | nt | nt
COc1cc(/C=N/NC(=O)C23CC4CC(CC(C4)C2)C3)cc(Br)c1O | -5% | -1% | 13µM* | 6% | 2% | 3%
